Results: PubChem BioAssay (NCATS)
Inconclusive results are not listed. Calls of active or inactive are those of the source. Unless noted, calls come from the whole dose curve; as a rule, active = well fitted curve in the direction sought with a large enough effect; inconclusive = small, poorly fitted or top-dose-only effect, or another doubt; inactive = no such curve, though single readings can be large; an effect the other way counts as inactive or inconclusive.

Tests used:
[1] = molecular target: Catechol O-methyltransferase (Homo sapiens) (UniProt P21964); assay: Confirmatory Screen for Target Class Profiling of Small Molecule Inhibitors of Methyltransferases (AID 1745852; calls by dose curve; note: potency is the fitted concentration of half-maximal effect; for activity change, negative = inhibition: % is set by controls: 0 for no effect and ±100 for the full control effect); conditions: MTase-Glo luminescence, SAH detection, recombinant enzyme; measured here: COMT max response; stronger effect = lower value
[2] = molecular target: Guanidinoacetate N-methyltransferase (Homo sapiens) (UniProt Q14353); assay: as above; conditions: MTase-Glo luminescence, SAH detection, recombinant enzyme; activity change, negative = inhibition: at 57.3 µM (top of the series)
[3] = molecular target: Nicotinamide N-methyltransferase (Homo sapiens) (UniProt P40261); assay: as above; conditions: MTase-Glo luminescence, SAH detection, recombinant enzyme; measured here: NNMT max response; stronger effect = lower value
[4] = molecular target: Phenylethanolamine N-methyltransferase (Homo sapiens) (UniProt P11086); assay: as above; conditions: MTase-Glo luminescence, SAH detection, recombinant enzyme; measured here: PNMT max response; stronger effect = lower value
[5] = molecular target: Rap guanine nucleotide exchange factor 3 (Homo sapiens) (UniProt O95398); assay: Confirmatory qHTS for antagonist of cAMP-regulated guanine nucleotide exchange factor 3 (EPAC1) (AID 1645880); conditions: EPAC1 Rap1B-BODIPY-GDP exchange, fluorescence; series mostly up to 115 µM;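 note: plate controls were DMSO only for no effect and full effect of the ATA control for full effect; nearly all actives have a fitted effect of over 55% in size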
How it was run: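 Nucleotide exchange uses 100 nM EPAC1, 250 nM RAP1B-BODIPY-GDP and 50 uM GDP, with compounds in a concentration-titration series. After 5 min at room temperature, fluorescence (480 nm ex/540 nm em) is read every 5 min for 30 min. Data are normalized to control ATA and DMSO.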

[6] = molecular target: Rap guanine nucleotide exchange factor 3 (Homo sapiens) (UniProt O95398); assay: Confirmatory qHTS for agonist of cAMP-regulated guanine nucleotide exchange factor 3 (EPAC1) (AID 1645881); conditions: EPAC1 Rap1B BODIPY-GDP exchange fluorescence; series mostly up to 154 µM;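 note: EPAC1 catalysed release of BODIPY-GDP from Rap1B seen as fluorescence loss; 100% = effect of cAMP agonist control; nearly all actives have a fitted effect of over 75% in size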
[7] = molecular target: Rap guanine nucleotide exchange factor 4 (Homo sapiens) (UniProt Q8WZA2); assay: Confirmatory qHTS for agonist of cAMP-regulated guanine nucleotide exchange factor 4 (EPAC2) (AID 1645884); conditions: EPAC2 GEF activity, Rap1B-BODIPY-GDP fluorescence; series mostly up to 154 µM;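 note: nucleotide exchange releases bodipy-GDP from Rap1 and this lowers its fluorescence; % is set by controls: 0 for no effect and ±100 for the full control effect; nearly all actives have a fitted effect of over 65% in size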
[8] = molecular target: Rap guanine nucleotide exchange factor 4 (Homo sapiens) (UniProt Q8WZA2); assay: Confirmatory qHTS for antagonist of cAMP-regulated guanine nucleotide exchange factor 4 (EPAC2) (AID 1645885); conditions: EPAC2 Rap1B-BODIPY-GDP exchange fluorescence, biochemical; series mostly up to 114 µM; note: nearly all actives have a fitted effect of over 25% in size; note: potency is the fitted concentration of half-maximal effect; for activity change, negative = inhibition: % is set by controls: 0 for no effect and ±100 for the full control effect
[9] = molecular target: Metallo-beta-lactamase type 2 (Klebsiella pneumoniae) (UniProt C7C422); assay: qHTS to identify inhibitors of the New Delhi Metallo-beta-lactamase (NDM): assay validation screen against the NCATS LOPAC Collection (AID 1794843); conditions: NDM-1 enzyme, nitrocefin hydrolysis, absorbance 485 nm; series mostly up to 38.4 µM;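 note: nitrocefin turnover by NDM-1 measured as 485 nm absorbance at plateau; % is set by controls: 0 for no effect and ±100 for the full control effect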
How it was run: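 NDM-1 at 2 nM final in 50 mM HEPES pH 7.0 with 1 uM ZnSO4 and 0.01% Tween20 was preincubated with library compounds in DMSO. Nitrocefin (50 uM stock) was then added, and absorbance at 485 nm was read at the kinetic plateau.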

[10] = Primary qHTS for inhibitors of nuclear receptor binding SET domain protein 2 (NSD2) in an isogenic RCH-ACV NSD2 p.E1099K mutant (9B) (AID 1645876); conditions: RCH-ACV NSD2 E1099K (9B) viability, CellTiter-Glo, 72 h; series mostly up to 44.9 µM; note: nearly all actives have a fitted effect of over 70% in size; note: potency is the fitted concentration of half-maximal effect
[11] = Primary qHTS for inhibitors of nuclear receptor binding SET domain protein 2 (NSD2) in an RCH-ACV wild type WT cells (2C) (AID 1645877); conditions: RCH-ACV (leukaemia line) NSD2 WT (2C) viability, CellTiter-Glo, 72 h; series mostly up to 44.9 µM; note: nearly all actives have a fitted effect of over 70% in size; note: potency is the fitted concentration of half-maximal effect

Catechol O-methyltransferase (Homo sapiens), sequence (P21964 whole entry, looked up): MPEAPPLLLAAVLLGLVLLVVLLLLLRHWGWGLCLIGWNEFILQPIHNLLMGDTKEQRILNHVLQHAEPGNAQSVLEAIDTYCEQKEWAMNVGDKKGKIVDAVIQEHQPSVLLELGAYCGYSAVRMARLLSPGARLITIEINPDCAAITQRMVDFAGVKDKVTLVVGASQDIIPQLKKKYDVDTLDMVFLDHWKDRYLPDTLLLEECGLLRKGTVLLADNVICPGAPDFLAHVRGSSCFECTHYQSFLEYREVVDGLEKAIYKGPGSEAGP
Nicotinamide N-methyltransferase (Homo sapiens), sequence (P40261 whole entry, looked up): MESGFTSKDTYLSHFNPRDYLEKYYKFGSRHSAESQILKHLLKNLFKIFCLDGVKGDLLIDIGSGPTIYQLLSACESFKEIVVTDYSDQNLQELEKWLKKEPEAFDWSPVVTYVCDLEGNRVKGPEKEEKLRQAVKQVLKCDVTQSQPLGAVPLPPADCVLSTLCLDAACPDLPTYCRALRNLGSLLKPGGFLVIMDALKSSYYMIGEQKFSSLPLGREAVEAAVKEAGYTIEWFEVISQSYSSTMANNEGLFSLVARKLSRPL
Metallo-beta-lactamase type 2 (Klebsiella pneumoniae), sequence (C7C422 whole entry, looked up): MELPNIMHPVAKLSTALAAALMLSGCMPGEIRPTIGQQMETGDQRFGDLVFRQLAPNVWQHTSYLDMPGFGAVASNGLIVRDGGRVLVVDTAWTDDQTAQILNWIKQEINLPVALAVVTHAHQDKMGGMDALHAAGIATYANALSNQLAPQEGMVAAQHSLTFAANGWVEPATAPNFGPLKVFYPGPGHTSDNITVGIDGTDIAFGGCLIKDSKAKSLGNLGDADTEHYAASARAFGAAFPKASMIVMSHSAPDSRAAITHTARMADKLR
Rap guanine nucleotide exchange factor 3 (Homo sapiens), sequence (O95398 whole entry, looked up): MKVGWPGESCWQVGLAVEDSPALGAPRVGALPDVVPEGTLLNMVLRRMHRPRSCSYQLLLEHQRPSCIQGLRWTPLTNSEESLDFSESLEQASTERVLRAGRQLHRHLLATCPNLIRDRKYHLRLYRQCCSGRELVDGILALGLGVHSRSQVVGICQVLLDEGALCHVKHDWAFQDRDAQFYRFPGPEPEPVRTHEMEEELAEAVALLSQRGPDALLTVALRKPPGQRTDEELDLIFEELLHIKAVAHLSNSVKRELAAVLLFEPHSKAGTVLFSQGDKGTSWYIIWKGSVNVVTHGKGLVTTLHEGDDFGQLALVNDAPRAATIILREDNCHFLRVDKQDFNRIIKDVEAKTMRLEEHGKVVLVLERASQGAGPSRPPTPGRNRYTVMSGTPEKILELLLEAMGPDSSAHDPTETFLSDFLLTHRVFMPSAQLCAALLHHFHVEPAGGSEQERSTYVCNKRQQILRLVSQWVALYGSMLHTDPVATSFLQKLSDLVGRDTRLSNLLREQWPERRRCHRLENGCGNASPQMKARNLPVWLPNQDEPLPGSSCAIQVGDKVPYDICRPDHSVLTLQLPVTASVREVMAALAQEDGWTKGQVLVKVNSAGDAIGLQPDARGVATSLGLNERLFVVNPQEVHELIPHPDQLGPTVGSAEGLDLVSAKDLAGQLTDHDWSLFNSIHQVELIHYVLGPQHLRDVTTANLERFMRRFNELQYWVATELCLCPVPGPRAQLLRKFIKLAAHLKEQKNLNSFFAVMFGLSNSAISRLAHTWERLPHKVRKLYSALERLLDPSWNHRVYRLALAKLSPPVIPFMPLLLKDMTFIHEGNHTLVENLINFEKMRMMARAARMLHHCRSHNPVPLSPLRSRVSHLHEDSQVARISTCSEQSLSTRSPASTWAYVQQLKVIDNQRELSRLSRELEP
Phenylethanolamine N-methyltransferase (Homo sapiens), sequence (P11086 whole entry, looked up): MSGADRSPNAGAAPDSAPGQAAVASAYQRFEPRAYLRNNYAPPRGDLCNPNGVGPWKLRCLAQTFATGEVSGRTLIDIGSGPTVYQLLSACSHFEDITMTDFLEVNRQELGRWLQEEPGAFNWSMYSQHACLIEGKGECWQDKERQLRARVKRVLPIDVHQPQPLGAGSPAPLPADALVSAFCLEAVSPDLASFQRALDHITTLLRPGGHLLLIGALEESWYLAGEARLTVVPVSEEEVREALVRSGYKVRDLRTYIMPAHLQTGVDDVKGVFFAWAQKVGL
Rap guanine nucleotide exchange factor 4 (Homo sapiens), sequence (Q8WZA2 whole entry, looked up): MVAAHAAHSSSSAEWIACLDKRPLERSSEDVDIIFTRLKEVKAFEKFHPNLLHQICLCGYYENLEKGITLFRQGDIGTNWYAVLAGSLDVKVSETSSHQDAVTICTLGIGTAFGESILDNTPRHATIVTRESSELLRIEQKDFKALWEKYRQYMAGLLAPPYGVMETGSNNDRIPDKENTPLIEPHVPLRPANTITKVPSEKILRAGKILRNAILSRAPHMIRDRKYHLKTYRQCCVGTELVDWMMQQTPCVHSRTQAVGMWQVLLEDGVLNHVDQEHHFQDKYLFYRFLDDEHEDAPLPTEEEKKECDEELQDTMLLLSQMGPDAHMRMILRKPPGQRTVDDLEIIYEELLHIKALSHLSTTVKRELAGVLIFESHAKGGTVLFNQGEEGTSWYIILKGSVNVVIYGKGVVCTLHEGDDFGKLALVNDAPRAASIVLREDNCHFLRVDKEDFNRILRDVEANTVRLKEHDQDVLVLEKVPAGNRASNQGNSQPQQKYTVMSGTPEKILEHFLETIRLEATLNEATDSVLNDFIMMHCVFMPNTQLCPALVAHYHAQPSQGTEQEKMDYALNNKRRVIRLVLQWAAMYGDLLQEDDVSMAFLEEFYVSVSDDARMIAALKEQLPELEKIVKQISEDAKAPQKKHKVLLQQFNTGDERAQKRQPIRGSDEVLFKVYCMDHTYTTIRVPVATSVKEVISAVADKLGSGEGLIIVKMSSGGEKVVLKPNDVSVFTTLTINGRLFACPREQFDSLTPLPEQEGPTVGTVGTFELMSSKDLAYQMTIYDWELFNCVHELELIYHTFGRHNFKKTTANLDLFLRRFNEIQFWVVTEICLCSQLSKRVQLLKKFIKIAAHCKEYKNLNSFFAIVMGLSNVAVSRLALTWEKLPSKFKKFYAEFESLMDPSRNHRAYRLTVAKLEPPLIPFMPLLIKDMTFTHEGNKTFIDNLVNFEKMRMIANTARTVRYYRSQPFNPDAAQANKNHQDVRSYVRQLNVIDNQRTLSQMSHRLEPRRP

## CC(O)C(O)[C@H]1CNc2nc(N)[nH]c(=O)c2N1 (stereo partly drawn)
[1]
  activity: -9.57%
[2]
  activity change, negative = inhibition: 4.12%
[3]
  activity: -14.2%
[4]
  activity: -4.71%

## CCCC(=O)NCCc1c2n(c3ccc(OC)cc13)CCCc1ccccc1-2
[5]
  Potency: inactive
[6]
  Potency: inactive
[7]
  Potency: inactive
[8]
  Potency: 7.84 µM (active)
[9]
  Potency: inactive

## O=C1Cc2c([nH]c3ccc(Br)cc23)-c2ccccc2N1
[10]
  Potency: 6.51 µM (active)
[11]
  Potency: 5.8 µM (active)
[9]
  Potency: inactive

## CNCCc1cnc(CCC(c2ccccc2)c2ccccc2)[nH]1
[1]
  activity: -11%
[2]
  activity change, negative = inhibition: 3.35%
[3]
  activity: -32.7%
[4]
  activity: -3.25%

## Nc1ccc2c3c(cccc13)C(=O)NC2=O
[1]
  activity: 1.42%
[2]
  activity change, negative = inhibition: 4.2%
[3]
  activity: -4.84%
[4]
  activity: 2.54%

## C[C@H](NC(=O)/C(C#N)=C/c1ccc(O)c(O)c1)c1ccccc1
[6]
  Potency: inactive
[7]
  Potency: inactive
[8]
  Potency: inactive
[1]
  activity: 72.5%
[2]
  activity change, negative = inhibition: 2.74%
[3]
  activity: -55.4%
[4]
  activity: -2.26%
[9]
  Potency: inactive

## CC(=O)NCCc1c[nH]c2ccc(O)cc12
[10]
  Potency: inactive
[9]
  Potency: inactive

## CC1=C(/C=C/C(C)=C/C=C/C(C)=C\C(=O)O)C(C)(C)CCC1
[10]
  Potency: inactive
[11]
  Potency: inactive
[9]
  Potency: inactive

## N=C(N)SCCc1cnc[nH]1
[1]
  activity: -3.06%
[2]
  activity change, negative = inhibition: -1.52%
[3]
  activity: -8.2%
[4]
  activity: -8.19%
[9]
  Potency: inactive

## CC(=O)C(C)=O
[9]
  Potency: inactive

## C[C@](Cc1ccc(O)c(O)c1)(NN)C(=O)O
[1]
  activity: 156%
[2]
  activity change, negative = inhibition: 0.684%
[3]
  activity: -8.36%
[4]
  activity: 2.39%
[9]
  Potency: inactive

## C=CCN1CCc2c(cc(O)c(O)c2Cl)C(c2ccccc2)C1 (stereo not drawn)
[1]
  activity: 72.4%
[2]
  activity change, negative = inhibition: 5.83%
[3]
  activity: -9.01%
[4]
  activity: 8.41%
[9]
  Potency: inactive

## COc1ccc(-c2ccc(N)[n+](CCCC(=O)O)n2)cc1
[9]
  Potency: inactive

## NC1(C(=O)O)CCCCC1
[9]
  Potency: inactive

## N[C@@H](Cc1ccc(F)cc1)C(=O)O
[9]
  Potency: inactive

## N#C/C(=C\c1ccc(O)c(O)c1)C(=O)NCCc1ccccc1
[1]
  activity: 85.9%
[2]
  Potency: 0.432 µM (active)
[3]
  activity: -37.9%
[4]
  activity: 0.462%
[9]
  Potency: inactive

## NC(=Nc1ccccc1)NC(=O)c1nc(Cl)c(N)nc1N
[9]
  Potency: inactive

## CCN(CC)CCCCCCCCOC(=O)c1cc(OC)c(OC)c(OC)c1
[1]
  activity: 8.45%
[2]
  activity change, negative = inhibition: 4.66%
[3]
  activity: -0.607%
[4]
  activity: 0.819%
[9]
  Potency: inactive
